We go through 37 molecules from PubChem BioAssay (NCI).

Molecules are shown by their SMILES. About 83,000 compounds went through this panel and 20% of them were active in at least one assay; those are over-represented in the sample as a whole.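 Results are percent growth after 48 hours of single-concentration exposure. 100 means growth as in untreated cells, lower positive values show inhibition; negative values down to -100 show cell death.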 A number with no mark means an inactive call. Calls of active or inactive are those of the source. Rule for the calls: active = growth percent below 10; inactive = the rest.

This test concerns MDA-MB-468 breast. The test is described as follows: NCI-60 one-dose screen, 48 h (100 = growth as untreated, 0 = no growth, -100 = all killed). The following applies: 10 µM unless noted.
In the case of `COc1c(N2CC3CCCNC3C2)c(F)cc2c(=O)c(C(=O)N/N=C/c3ccc(F)cc3)cn(C3CC3)c12` (configuration not stated), the growth was 84.4%. As to `C=CN(C(=O)N1CCN(c2cc3c(cc2F)c(=O)c(C(=O)O)cn3C2CC2)CC1)c1nc(-c2ccc(C)cc2)cs1`, the growth was 44.4%.

Take `COC(=O)Nc1nc2ccc(C(=O)c3ccc(N(C)C4COC4)cc3)cc2[nH]1`: the growth is -8.89% (active).

As to `O=c1c2cc(F)ccc2sc2c(NCCCNCCO)nc3ccccc3c12`, the growth was -72.8% (active). To `COc1ccc2[nH]c(=O)c(CNc3ccc(Nc4nccc(-c5ccc(Cl)cc5)n4)cc3)cc2c1` belongs 88%; to `O=C(Nc1ccc(F)cc1)c1ccc(C(=O)Nc2ccc(F)cc2)cc1`, 99.7%; to `Cc1ccc(S(=O)(=O)c2nc(-c3ccccc3)oc2Sc2nc3ccccc3s2)cc1`, 52.1%. To `COc1ccc(NC(=O)c2ccccc2-c2ccccc2)c(C(N)=O)c1` belongs 27.3%. Next, `CN(C)C1CCN(C(=O)c2ccc(NC(=O)Nc3ccc(-c4nc(N5CCOCC5)c5cccn5n4)cc3)cc2)CC1`: -60.1% (active); `O=C(NNc1nc2cc(F)ccc2n2cccc12)c1ccncn1`: -15.2% (active); `O=C(Nc1ccc(Cl)cc1)Nc1ccc(Oc2nncc3ccccc23)cc1`: -76.2% (active).

For the molecule `COc1cc(OC)c2c(c1Cl)O[C@]1(C2=O)C(OCc2ccccc2)=CC(=O)C[C@H]1C`, the growth is -4.52% (active). With `CC1=NN(c2cccc(Cl)c2)C(=O)/C1=C\C=C\c1ccccc1`, the growth was 9.96% (active).

On to `CC(C)(C)n1nnnc1C(Nc1cccc2c1OCO2)c1cc2cccc3ccc4cccc1c4c32` (configuration not stated), for which the growth was 51.7%. Next, `Cc1cc(O)c(C2=NN(c3ccc(S(N)(=O)=O)cc3)C(/C=C/c3ccccc3)C2)cc1Cl` (configuration not stated): 43.3%; `COc1cc(-c2nn(-c3cccc(NC(=O)CCNc4ccc(N5CCOCC5)cc4)c3)cc2-c2ccncc2)ccc1Cl`: 30.7%; `COC(=O)CC[C@@H]1O[C@@H](c2cccc(C(F)(F)F)c2)[C@@H](O)[C@H]1O`: 89%. Next, `CCc1cc2c(cc1Cl)nc1c(=O)[nH]c(=O)nc-1n2CCOCC(C)(C)C`: 44.3%; `O=C1C=C(O)c2ccccc2C1=O.[Ag]`: 99%; `CCOC(=O)C(=Cc1cccc(C#N)c1)C(=O)OCC`: 43%.

On to `CCCCCCCCCCCC(c1ccccc1)N(C)C` (configuration not stated), for which the growth was 95.4%. To `CNC(=O)c1cccc(Cn2nc(C)c(NC(=O)c3ccc(COc4ccc(C(F)(F)F)cc4C)cc3)c2C)c1` belongs -6.26% (active); to `CC(C)(C)c1nn(-c2ccccc2)c2c1C(=O)CSC(c1ccccc1Cl)N2` (configuration not stated), 19.8%. Next, `O=C1Nc2ccccc2/C1=C/c1cccn1CCCCn1c2ccccc2c(=O)c2ccccc21`: 51%; `COc1cc(C)c(Cc2cnc(N)nc2N)cc1OC`: 116%. To `CC1COc2c(N3CCN(C)CC3)c(F)cc3c(=O)c(C(=O)N/N=C/c4cc[nH]c4)cn1c23` (configuration not stated) belongs -9.35% (active). With `Cc1ccc2nc(Cl)cc(=O)n2c1`, the growth is 112%. To `CC12O[C@H](C[C@@H](OC(=O)CCC(=O)O)[C@H]1O)n1c3ccccc3c3c4c(c5c6ccccc6n2c5c31)C(=O)NC4=O` belongs 25.9%. Regarding `Cn1c2c(cc(S(=O)(=O)c3ccccc3)c1=O)CCc1c-2cnn1-c1ccc(Cl)cc1`, the growth was -43% (active).

`O=C(Nc1cc(Cl)ccc1O)c1ccccc1Nc1ccnc(C(F)(F)F)c1`: the growth was 12.7%. To `COc1ccc(-c2csc(NC(=O)c3cc(O)c(O)c(O)c3)n2)cc1` belongs 78.6%; to `COc1ccccc1NC(=O)C1CC(c2ccc(F)cc2)=NO1` (configuration not stated), 99.7%. To `CCn1c(SCC(=O)Nc2cccc(C(=O)/C=C/c3ccc(C)cc3)c2)nc2ccccc2c1=O` belongs 58.7%. To `COC(=O)[C@]12CC[C@@H](C)[C@H](C)[C@@H]1C1=CC[C@@H]3[C@@]4(C)C[C@@H](O)[C@H](O)[C@@](C)(CO)[C@@H]4[C@H](O)C[C@@]3(C)[C@]1(C)CC2` belongs -53% (active). Consider `[Cl][Ru].c1ccc(-c2cc(-c3ccccn3)nc(-c3ccccn3)c2)cc1.c1ccc(-c2ccnc3c2ccc2c(-c4ccccc4)ccnc23)cc1`, for which the growth was -66.3% (active). To `C1=C[C@H]2O[C@@H]1c1ccc3[nH]ccc3c12` belongs 76.2%.

With `O=c1c2sc3ncccc3c2nnn1-c1ccccc1`, the growth was 104%.
